# Experimental data published in the supplement of paper PMC9492666.
# Where a name gives a salt, the structure may show the parent alone.
# Legend:
# Settings in all cases: 72 h
# [1] = tested on: HCC1937; assay: relative cell viability, compound + RSL3, vs DMSO (fraction of DMSO control); higher = less growth inhibition
# [2] = tested on: MDA-MB-231; assay: as above
# [3] = tested on: HCC1937; assay: relative cell viability, compound alone, vs DMSO (fraction of DMSO control); higher = less growth inhibition
# [4] = tested on: MDA-MB-231; assay: as above
# 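For relative cell viability, compound + RSL3, vs DMSO in this document: breast cancer cell viability read out with the CCK-8 kit after co-treatment of each compound with the ferroptosis inducer RSL3.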
# 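For relative cell viability, compound alone, vs DMSO in this document: viability read out with the CCK-8 kit in 96-well plates, screening a set of 303 compounds acting on lipid metabolism targets.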
SMILES,relative cell viability [1],relative cell viability [2],relative cell viability [3],relative cell viability [4]
Oc1ccc2c(c1)OCO2 [Sesamol] + COC(=O)c1ccc([C@H]2c3[nH]c4ccccc4c3C[C@H](C(=O)OC)N2C(=O)CCl)cc1 [RSL3],0.399,0.548,–,–
O=S(=O)(O)c1ccc2cc(N=Nc3cc(S(=O)(=O)O)c4cccnc4c3O)ccc2c1,–,–,0.987,0.851
CCCc1c(OCCCOc2ccc(OCC(=O)O)cc2)ccc(C(C)=O)c1O,–,–,0.943,1.07
COc1cc(O)c2c(c1)O[C@H](c1ccc(O)cc1)CC2=O [Sakuranetin],–,–,0.627,0.941
CN(C(=O)n1cnc(-c2ccc[n+]([O-])c2)c1)C1CCCCC1 + COC(=O)c1ccc([C@H]2c3[nH]c4ccccc4c3C[C@H](C(=O)OC)N2C(=O)CCl)cc1 [RSL3],0.292,0.526,–,–
c1cc(-c2cnn3cc(-c4ccc(OCCN5CCCCC5)cc4)cnc23)ccn1 [Dorsomorphin dihydrochloride] + COC(=O)c1ccc([C@H]2c3[nH]c4ccccc4c3C[C@H](C(=O)OC)N2C(=O)CCl)cc1 [RSL3],0.111,0.286,–,–
CC(C)c1nc(N(C)S(C)(=O)=O)nc(-c2ccc(F)cc2)c1/C=C/[C@@H](O)C[C@@H](O)CC(=O)O [Rosuvastatin] + COC(=O)c1ccc([C@H]2c3[nH]c4ccccc4c3C[C@H](C(=O)OC)N2C(=O)CCl)cc1 [RSL3],0.54,0.527,–,–
CC1(C)C[C@H]2C3=CC[C@@H]4[C@@]5(C)CC[C@H](O)[C@@](C)(CO)[C@@H]5CC[C@@]4(C)[C@]3(C)C[C@H](O)[C@@]2(CO)[C@@H](O)[C@@H]1O [Gymnemagenin],–,–,1.13,1.04
Cc1cc(N2C[C@@H](C)N[C@@H](C)C2)ncc1-c1ccc(-c2nc3c(ccn3C)c(=O)[nH]2)cc1 + COC(=O)c1ccc([C@H]2c3[nH]c4ccccc4c3C[C@H](C(=O)OC)N2C(=O)CCl)cc1 [RSL3],0.496,0.682,–,–
COc1ccc(/C=C/c2cc(O)cc(O[C@@H]3O[C@H](CO)[C@@H](O)[C@H](O)[C@H]3O)c2)cc1 [Deoxyrhapontin],–,–,0.932,0.995
O=C(O)c1cccc(N=Nc2c(O)[nH]c3ccc(S(=O)(=O)NCc4ccc(F)cc4)cc23)c1,–,–,0.885,0.938
CCCCCCCCCCCCCCOc1ccc(C(=O)O)o1 + COC(=O)c1ccc([C@H]2c3[nH]c4ccccc4c3C[C@H](C(=O)OC)N2C(=O)CCl)cc1 [RSL3],0.613,0.673,–,–
Cc1c(C(=O)NN2CCOCC2)nn(-c2ccc(Cl)cc2Cl)c1-c1ccc(I)cc1,–,–,0.645,0.817
N#Cc1ccc(Oc2cccc(NC(=O)Nc3ccc(Cl)c(C(F)(F)F)c3)c2)cc1,–,–,0.1,0.276
O=C(Nc1cccnn1)N1CCC(=Cc2cccc(Oc3ccc(C(F)(F)F)cn3)c2)CC1,–,–,1.15,0.987
Cc1ccc(Oc2nc3cc(-c4ccc(-c5ccccc5)cc4)c(Cl)cc3[nH]2)cc1C(=O)O,–,–,0.95,0.92
CC1CC(OC(=O)C(O)c2ccccc2)CC(C)(C)C1 (stereo not drawn) [Cyclandelate] + COC(=O)c1ccc([C@H]2c3[nH]c4ccccc4c3C[C@H](C(=O)OC)N2C(=O)CCl)cc1 [RSL3],0.808,0.638,–,–
CCCCCCCCCc1ccc(B(O)O)cc1 [4-Nonylphenylboronic acid],–,–,1.01,1.08
CC(C)[C@H]1CC[C@H](C(=O)N[C@H](Cc2ccccc2)C(=O)O)CC1 [Nateglinide] + COC(=O)c1ccc([C@H]2c3[nH]c4ccccc4c3C[C@H](C(=O)OC)N2C(=O)CCl)cc1 [RSL3],0.594,0.487,–,–
COc1ccc(-c2coc3cc(O)cc(O)c3c2=O)cc1 [Biochanin A],–,–,0.813,0.729
C[C@H](CCC(=O)O)[C@H]1CC[C@H]2[C@@H]3C[C@H](O)[C@@H]4C[C@H](O)CC[C@]4(C)[C@H]3CC[C@]12C [Hyodeoxycholic acid],–,–,0.929,1.02
COC(=O)c1sccc1S(=O)(=O)Nc1ccc(Nc2ccccc2)cc1OC,–,–,0.795,0.871
O=C(O)c1c[nH]c2cc(Cl)c(-c3ccc(C4(O)CCC4)cc3)cc12,–,–,0.958,0.914
O=C(O)Cn1nnc(-c2cc(N3CCC(Oc4cc(F)ccc4Br)CC3)no2)n1 + COC(=O)c1ccc([C@H]2c3[nH]c4ccccc4c3C[C@H](C(=O)OC)N2C(=O)CCl)cc1 [RSL3],0.428,0.632,–,–
